# Measured values: PubChem BioAssay (NCI)
# Compounds without any hit were thinned out: in the full panel of roughly 83,000, 20% have a hit.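 Interpretation: 100, growth as untreated; towards 0, rising growth inhibition; 0, no net growth; 0 to -100, cell death. Compounds scoring below 10 were considered active.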 Values without a mark were called inactive. Calls of active or inactive are those of the source.
# Tested on: MDA-MB-468 breast
# Assay: NCI-60 one-dose screen, 48 h (100 = growth as untreated, 0 = no growth, -100 = all killed)
# Settings: 10 µM unless noted
row,Compound,growth
1,COc1ccc(C2Nc3ncnc(N)c3N=C3c4ccccc4C(=O)C32)cc1 (stereo unspecified),86.1%
2,CS(=O)(=O)c1nsc(N)n1,109%
3,COc1cc(C(=O)c2c(N)ncn2-c2ccccc2)cc(OC)c1OC,76%
4,CCOC(=O)CSc1nnc(-c2cc3c([nH]c4ccccc43)c(-c3cccc(O)c3)n2)n1-c1ccc(C)cc1,27.2%
5,Cc1ccc(NC(=O)CSc2nnc3n(Cc4ccccc4)c(=O)c4c(C)c(C(N)=O)sc4n23)cc1,107%
6,COc1ccc(S(=O)(=O)NCCCNc2nccc(-c3cn(C(C)(C)C)nc3-c3ccc(Cl)c(OC)c3)n2)cc1,76.8%
7,CCN(CC)CCOc1ccc(C(=C(c2ccccc2)C2CCCC2)c2ccc(OCCN(CC)CC)cc2)cc1,-77.5% (active)
8,C=C(C)C(=O)O[C@H]1C[C@@]2(C)OC(=CC2=O)/C(CO)=C\[C@H]2OC(=O)C(=C)[C@H]12,-34% (active)
9,CC1(C)CC2(C)OC2C2(C1)N=NC(=Nc1ccccc1)O2 (stereo unspecified),-15.6% (active)
10,Cc1ccc(S(=O)(=O)N2CCCN(c3nc(-c4ccccc4)nc4nc(-c5ccccc5)oc34)CC2)cc1,109%
11,Cc1nn(-c2ccccc2)c2nc(Cl)c(C=O)c(-c3ccccc3)c12,94.7%
12,COc1cc2nc(Cl)nc(Nc3cccc(C4=Nc5c(N)nc(N)nc5NC(c5ccc6c(c5)OCO6)C4)c3)c2cc1OC (stereo unspecified),81.7%
13,C#CCC1(c2ccc(F)c(F)c2)NS(=O)(=O)c2ccccc21 (stereo unspecified),95.2%
14,Cc1ccc(Cn2c(-c3cccs3)nc3ccccc32)cc1,67.5%
15,Cc1c2oc3c(C)ccc(C(=O)OC(C)C4NC(=O)C(C(C)C)N(C)C(=O)CN(C)C(=O)C5CCCN5C(=O)C(C(C)C)NC4=O)c3nc-2c(C(=O)OC(C)C2NC(=O)C(C(C)C)N(C)C(=O)CN(C)C(=O)C3CCCN3C(=O)C(C(C)C)NC2=O)c(N)c1=O (stereo unspecified),-68.7% (active)
16,c1ccc(CNc2c3ccccc3nc3ccccc23)cc1,19.4%
17,CCOC(=O)c1c(C)nc2c(c1N)CC(=O)N2Cc1ccc(OC)cc1,36.2%
18,ClC1(Cl)C2CCCCCCC21 (stereo unspecified),118%

row,Compound,growth
1,CCOc1ccc(/C=C\C(=O)O)cc1,121%
2,Cc1ccccc1NS(=O)(=O)c1cccc(C(=O)Nc2ccc(Br)cc2)c1,-2.56% [25 µM] (active)
3,C=C1c2nc3ccccc3n2C=C(c2ccc(Cl)cc2)N1Cc1ccc(OC)cc1,80.8%
4,Cc1cnc([C@]23CC[C@@H](C)[C@H](C)[C@H]2C2=CC[C@@H]4[C@@]5(C)Cc6c([nH]c7ccccc67)C(C)(C)[C@@H]5CC[C@@]4(C)[C@]2(C)CC3)o1,90.6% [100 µM]
5,CCN(CC)CCCC(C)Nc1cnc(C(=O)Nc2ccc(Cl)c3cccnc23)cn1 (stereo unspecified),-28% (active)
6,O=[N+]([O-])c1cccc(-c2nc3sccn3c2-c2ccnc(NCCNS(=O)(=O)c3ccc(C(F)(F)F)cc3)n2)c1,28.3%
7,CC(C)(CC(=O)O)CC(=O)O,96.4%
8,COc1cc2c(cc1-c1c(C)noc1C)ncc1nc(C3CCCCC3)n([C@H](C)COC(F)F)c12,38.5%
9,CCNC(=S)N(Cc1ccccc1)Cc1ccccc1,95.4%
10,O=C(Nc1ncc(Cc2cccc(C(F)(F)F)c2)s1)c1ccc2c(c1)OCCO2,15.6%
11,O=C(Cc1nc2ccc([N+](=O)[O-])cc2nc1CC(=O)c1cccnc1)c1cccnc1,75.7%
12,CN1CCN(c2nc3scc(-c4ccccc4)c3c(=O)[nH]2)CC1,98.1%
13,CC(C)(C)n1cc(-c2ccnc(NCCNS(=O)(=O)c3ccc(Cl)cc3)c2)c(-c2cccc(O)c2)n1,32.6%
14,Fc1ccc2nc3c(cc2c1)CSc1nnc(-c2ccc[nH]c2=S)n1N3,105%
15,COc1cc2nc(Cc3ccc(C)cc3)[nH]c(=O)c2cc1OC,98.8%
16,CCOC(=O)c1nc(Nc2ccc(C(C)=O)cc2)sc1C,96.9%
17,CS(=O)(=O)Nc1cc(-c2ccc3ncnc(Nc4ccc(F)c(Cl)c4)c3c2)cnc1Cl,-43.3% (active)
18,CCCCCN1C=C/C(=C\C(=O)N(C)c2ccc(Oc3ccccc3)cc2)c2ccccc21,22.3%
